{"source": "PubChem BioAssay AID1479", "about": "(National Center for Advancing Translational Sciences (NCATS), 2009)", "note": "Hit rate of the full screen: of about 280,000 compounds, about 820 (0.29%) were called active. Roughly 1% stayed inconclusive and do not appear here. Shown is part of a subset that was picked to be rich in actives. Unmarked numbers belong to inactive results. Calls come from the whole dose curve; as a rule, active = well fitted curve in either direction with a large enough effect; inconclusive = small, poorly fitted or top-dose-only effect; inactive = flat fitted curve, though single readings scatter. % is set by controls: 0 for no effect and ±100 for the full control effect; potency is the fitted concentration of half-maximal effect; tags give direction and shape of the fitted curve or compound fluorescence and quenching."}
{"assay": "Total Fluorescence Counterscreen for Inhibitors of the Interaction of Thyroid Hormone Receptor and Steroid Receptor Coregulator 2", "settings": "TRb/SRC2 Texas Red total fluorescence interference; series mostly up to 201 µM; fluorescence change, negative = quenching: at the top concentration", "text": "NIH Molecular Libraries Probe Production Network [MLPCN]\nNIH Chemical Genomics Center [NCGC]\nAssay Provider: R. Kip Guy, St. Jude Children's Research Hospital\nThyroid receptor (TR) regulates many homeostatic processes including basal metabolism, cardiovascular function, body weight, and lipid trafficking. TR modulators are potential therapeutics for obesity and hyperlipidemias but current thyroid analogs have undesirable side effects, particularly cardiac stimulation. To identify inhibitors that specifically prevent the interaction of TR with the steroid receptor […] 2 (SRC2), a fluorescence polarization assay was screened. This assay detects interaction of the ligand-binding domain of human TRb with a Texas Red labeled SRC2 peptide, corresponding to a 20 amino acid region of the nuclear receptor interaction domain (Arnold et al., 2006). Total fluorescence (555 nm excitation and 632 nm emission) was measured to identify potential fluorescent and light absorbing compounds. Such compounds may be artifacts that interfere with the fluorescence polarization assay.\nArnold, L. A.; Estebanez-Perpina, E.; Togashi, M.; Shelat, A.; Ocasio, C. A.; McReynolds, A. C.; Nguyen, P.; Baxter, J. D.; Fletterick, R. J.; Webb, P.; Guy, R. K. A high-throughput screening method to identify small molecule inhibitors of thyroid hormone receptor coactivator binding. Sci STKE 2006, p 13.\nNCGC Assay Protocol Summary:\nFor screening, 5 uL/well 0.6 uM TRb and 20 nM SRC2 Texas Red in protein buffer (20mM Tris hydrochloride, 100mM NaCl, 10% glycerol, 1mM EDTA, 0.01% NP-40, 1mM DTT, 1uM T3 and 5% DMSO) was dispensed into black solid 1536-well plates (Grenier) using a solenoid-based dispenser. Following transfer of 23 nL compound or DMSO vehicle by a pin tool, the plates were centrifuged 15 s at 1000 RPM and incubated 5 hr at ambient temperature. The plates were read by an Envision (Perkin Elmer) to detect fluorescence polarization of SRC2 Texas Red (555 nm excitation and 632 nm emission). Data were normalized to unbound (all components except TRb) and bound SRC2 Texas Red controls. Total fluorescence (TF) was calculated as follows: TF = S + 2P where S and P are fluorescence readings in the parallel and perpendicular channels, respectively.\nKeywords: NIH Roadmap, MLPCN, MLI, MLSMR, qHTS, NCGC, qHTS, thyroid hormone receptor, steroid receptor coactivator, fluorescence polarization", "units": {"fluorescence change, negative = quenching": "%"}}
{"smiles": "CCCCC(=O)N/N=C/c1c(O)n(CC)c(=S)n(CC)c1=O", "Potency": "0.316 µM [quencher] (active)"}
{"smiles": "Clc1ccc([C@@]2(Cn3cncn3)C[C@H](Br)CO2)c(Cl)c1", "fluorescence change, negative = quenching": 0.213}
{"smiles": "CCC/C(=N\\OCC)C1=C(O)CC(CC(C)SCC)CC1=O", "note": "(stereo not given)", "fluorescence change, negative = quenching": -0.248}
{"smiles": "CCOP(OCC)OCC", "fluorescence change, negative = quenching": -0.876}
{"smiles": "CCOP(=O)(OCC)SCS(=O)(=O)C(C)(C)C", "fluorescence change, negative = quenching": -3.78}
{"smiles": "O=C1NC(=O)N(c2ccccc2)C(=O)/C1=C/c1ccc([N+](=O)[O-])s1", "Potency": "44.7 µM [fluorescent] (active)"}
{"smiles": "CCC(C)(C)c1ccc(O)c(C(C)(C)CC)c1", "fluorescence change, negative = quenching": -0.0155}
{"smiles": "CC(C)OC(=O)Nc1ccccc1", "fluorescence change, negative = quenching": -3.86}
{"smiles": "Fc1ccc(Oc2ccnc3cc(Cl)cc(Cl)c23)cc1", "fluorescence change, negative = quenching": -9.31}
{"smiles": "CCCN(CCOc1c(Cl)cc(Cl)cc1Cl)C(=O)n1ccnc1", "Potency": "inactive"}
